# Test results: PubChem BioAssay
# Several values for one entry are separate records, joined by “and”; a condition that tells them apart may be missing. Equal entries are not always repeated. Activity calls are given as the source filed them. Rule as the data show it, unless noted: active = inhibition above about 80%; inactive = the rest.
# Columns and labels:
# [1] = viability loss with induced miR-34 in A549 – imaging, A549 dox-inducible miR-34, nuclei and caspase counts, primary screen (AID 1347080;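 active = compounds whose cell count with miR-34 switched on is under 0.7 times the count with it off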); settings: A549 miR-34 inducible, Hoechst nuclei count, 48 h
# [2] = MELAS cybrid and Rieske KO viability enhancers – cell-based, MELAS cybrids, Rieske KO mouse fibroblasts, CellTiter-Glo, primary screen (AID 1508586;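 active = mean z-score across replicates of 1.96 or higher in either the MELAS or the Rieske mutant cell line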;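 also: z relative to plate mean and SD of compound and empty wells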); settings: low glucose
# [3] = growth inhibition, single agent or in combination, cell-based, chromothripsis tumors, cisplatin or BGB combos (AID 1671449); settings: LFS_MB_P medulloblastoma cells;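 also: cells exposed for 96 hours; 0% = vehicle DMSO and 100% = killing by high DMSO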
# [4] = growth inhibition, single agent and combos, cell-based, chromothripsis tumors, cisplatin or BGB combos (AID 1671450); settings: HDN33 neuroblastoma cells, stronger effect = higher value;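 also: cells exposed to compound for four days; 0% = vehicle DMSO and 100% = cell killing by high DMSO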
# [5] = growth inhibition, single agents and combos, ICB984, cell-based, cisplatin or BGB combos, synergistic combos for chromothripsis tumors (AID 1671451; call rule not given here;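 also: cells exposed for 96 hours before readout; 0% = vehicle DMSO and 100% = killing by high DMSO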); settings: ICB984 medulloblastoma cells, drug combinations, stronger effect = higher value
# [6] = growth inhibition, single agents and combos, LFS_MB_1R, cell-based, cisplatin or BGB combos, synergistic combos for chromothripsis tumors (AID 1671452); settings: LFS_MB_1R medulloblastoma cells, stronger effect = higher value;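 also: cells exposed for 96 hours before readout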
# [7] = growth inhibition, single agents and combos, HTB85, cell-based, BGB or cisplatin IC20 combos, synergistic combos for chromothripsis tumors (AID 1671453); settings: HTB85 osteosarcoma cells, drug combinations, stronger effect = higher value;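 also: cells exposed for 96 hours before readout; 0% = vehicle DMSO and 100% = high DMSO killing control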
# [8] = growth inhibition, single agents and combos, CRL2098, cell-based, BGB or cisplatin IC20 combos, synergistic combos for chromothripsis tumors (AID 1671454); settings: CRL2098 osteosarcoma cells, drug combinations, at 0.5 µM, stronger effect = higher value;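 also: cells exposed for 96 h before readout; 0% = vehicle DMSO and 100% = killing by high DMSO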
# [9] = measured here: combination with BGB IC40, at 0.05 µM
smiles,measurement,setting,value
CN(C)CC(=O)Nc1ccc2[nH]c(=O)c3ccccc3c2c1,fold change,"[1]; stronger effect = lower value, cell number ratio, induced over uninduced",0.941 (inactive) and 0.916 (inactive)
same,fold change,[1]; measured here: relative caspase fold change +Dox/-Dox,0.694 and 0.571
same,cell count,"[1]; measured here: total cells with miR-34 induction, stronger effect = lower value",5000 and 7760
same,cell count,[1]; measured here: total cells without miR-34 induction,5310 and 8470
same,z-score,"[2]; MELAS cybrid survival, CellTiter-Glo 48 h, stronger effect = higher value",-0.15 (inactive) and -0.352 (inactive)
same,z-score,"[2]; Rieske KO mouse fibroblast survival, CellTiter-Glo 72 h",-0.197 and 0.819
same,inhibition,"[3]; at 0.5 µM, stronger effect = higher value",-18.5% (inactive) and -17% (inactive) and -7.46% (inactive)
same,inhibition,"[3]; measured here: combination with BGB IC20, at 0.005 µM",12.4% and -8.96% and -31.5%
same,inhibition,"[3]; measured here: combination with BGB IC40, at 0.005 µM",-19.5% and -21.6% and -39.4%
same,inhibition,[3]; [9],-14.8% and -27.5% and -40.5%
same,inhibition,"[3]; measured here: combination with cisplatin, at 0.5 µM, stronger effect = higher value",-45.3% and -39.5% and -30.4%
same,inhibition,"[3]; measured here: combination with cisplatin, at 5 µM, stronger effect = higher value",4.17% and -17.8% and -4.6%
same,inhibition,"[4]; BGB combo, at 5 µM",7.32% and -6.67% and -9.33%
same,inhibition,[4]; at 0.5 µM,6.02% (inactive) and -1.05% (inactive) and -19% (inactive)
same,inhibition,"[4]; cisplatin combo, at 5 µM",17.1% and 1.58% and -10.8%
same,inhibition,"[4]; measured here: with BGB IC20 combination, at 0.5 µM",-3% and -3.63% and -21.1%
same,inhibition,"[4]; measured here: with cisplatin IC20 combination, at 0.5 µM",16.9% and 5.73% and -18.5%
same,inhibition,"[4]; single agent, at 5 µM",15.5% and 10.2% and 30.1%
same,inhibition,"[5]; BGB IC20 combo, at 0.005 µM",-13.3% and -2.95% and -7.79%
same,inhibition,"[5]; BGB IC40 combo, at 0.005 µM",-17% and -47.2% and -17.2%
same,inhibition,"[5]; BGB IC40 combo, at 0.05 µM",-0.058% and 4.16% and -0.711%
same,inhibition,[5]; at 0.5 µM,-28.4% (inactive) and -20.4% (inactive) and -5.86% (inactive)
same,inhibition,"[5]; cisplatin combo, at 0.05 µM",-2.85% and 1.48% and -4.33%
same,inhibition,"[5]; cisplatin combo, at 0.5 µM",-27.2% and -5.09% and 16.6%
same,inhibition,"[5]; cisplatin combo, at 5 µM",-20% and -21% and -0.405%
same,inhibition,"[5]; measured here: 5 uM single agent, at 5 µM",-18.7% and -14.3% and -10.6%
same,inhibition,[6]; at 0.5 µM,-13.8% (inactive) and -13.5% (inactive) and -14% (inactive)
same,inhibition,[6]; [9],-3.83% and -23.1% and -25.7%
same,inhibition,"[6]; measured here: combination with cisplatin, at 0.5 µM",0.486% and -10.2% and -9.3%
same,inhibition,"[6]; measured here: combination with cisplatin, at 5 µM",-18.1% and 3.23% and -15.4%
same,inhibition,[7]; at 0.5 µM,-2.64% (inactive) and 6.11% (inactive) and -9.79% (inactive)
same,inhibition,"[7]; measured here: with BGB IC20, at 0.5 µM",-8.36% and -5.68% and -25.9%
same,inhibition,"[7]; measured here: with BGB IC20, at 5 µM",-24.1% and 8.44% and -2.25%
same,inhibition,"[7]; measured here: with cisplatin IC20, at 0.5 µM",-8.52% and 5.14% and 3.46%
same,inhibition,"[7]; measured here: with cisplatin IC20, at 5 µM",-29.8% and -39.5% and -46.8%
same,inhibition,"[7]; single agent, at 5 µM",1.63% and -7.42% and 3.8%
same,inhibition,[8],-36.8% (inactive) and -23.4% (inactive) and -51.4% (inactive)
